Among all 16,000 compounds or so, about 5,700 (36%) were called active. Inconclusive results (about 24%) are left out. This is one part of the list. A number with no mark means an inactive call. The call rests on the fitted dose curve; in most records, active means well fitted curve in the direction sought with a large enough effect; inconclusive means small, poorly fitted or top-dose-only effect, or effect the other way; inactive means no such curve, though single readings can be large or run the other way.
target: Cytochrome P450 1A2 (Homo sapiens) (UniProt P05177); test: Cytochrome panel assay with activity outcomes; conditions: recombinant CYP, pro-luciferin dealkylation, luminescence, p450-cyp1a2; series mostly up to 57.1 µM
Sequence (P05177 whole entry, looked up): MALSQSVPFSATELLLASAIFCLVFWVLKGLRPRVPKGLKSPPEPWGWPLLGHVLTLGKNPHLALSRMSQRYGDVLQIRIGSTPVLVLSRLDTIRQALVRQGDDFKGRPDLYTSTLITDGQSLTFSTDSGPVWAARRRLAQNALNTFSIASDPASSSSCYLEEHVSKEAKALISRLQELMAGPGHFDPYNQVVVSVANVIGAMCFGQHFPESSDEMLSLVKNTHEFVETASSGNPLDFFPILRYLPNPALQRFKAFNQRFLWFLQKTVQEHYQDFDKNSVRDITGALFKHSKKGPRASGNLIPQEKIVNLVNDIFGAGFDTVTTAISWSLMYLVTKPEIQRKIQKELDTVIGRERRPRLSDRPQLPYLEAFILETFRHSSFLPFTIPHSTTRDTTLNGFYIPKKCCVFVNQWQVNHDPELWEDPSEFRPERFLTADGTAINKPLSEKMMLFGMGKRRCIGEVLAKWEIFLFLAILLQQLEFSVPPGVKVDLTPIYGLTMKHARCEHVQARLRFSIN
On the % scale 0 is the no-effect control and ±100 the full control effect.

Row | Compound | activity, negative = inhibition | AC50
1 | C[C@H](N)Cc1c[nH]c2ccc(O)cc12 | – | inactive
2 | CCC1(CC)C(=O)C=CNC1=O | -8.09% [at 25.6 µM] | –
3 | CCNC(=S)NC1CC2CCCC(C1)N2Cc1ccco1 (centres undefined) | – | inactive
4 | O=C(O)[C@H]1[O][Sb][O][C@@H](C(=O)O)C1O (some centres undefined) | -15% [at 2.29 µM] | –
5 | CCCC(=O)Nc1ccc(N2CCN(CC)CC2)c(Cl)c1 | – | inactive
6 | N[C@H](Cc1ccc2oc3cc(=O)c4ccccc4c-3nc2c1)C(=O)O | – | 1260 nM (active)
7 | COc1c2c(cc3c1OCO3)CCN(C)C2 | – | 2000 nM (active)
8 | C[C@H]1C(=O)O[C@@H]2CCN3CC=C(COC(=O)[C@@](C)(O)[C@@]1(C)O)[C@H]23 | -3.43% [at 25.6 µM] | –
9 | CC(C)CN1CC2(CCN(C(=O)Oc3ccccc3)CC2)C1 | – | inactive
10 | CC(=O)Nc1ccccc1C(=O)OCC(=O)c1ccc2ccccc2c1 | – | 3160 nM (active)
11 | C[N+](C)(C)CCCCCCCCCC[N+](C)(C)C | – | inactive
12 | CCC(=O)O[C@H]1CC[C@H]2[C@@H]3CCC4=CC(=O)CC[C@]4(C)[C@H]3CC[C@]12C | – | inactive
13 | CN(C)C=C1C(=O)N(C2CCCCC2)C(=O)N(C2CCCCC2)C1=O | – | inactive
14 | CN(C)[C@@H]1C(=O)C(C(N)=O)=C(O)[C@]2(O)C(=O)C3=C(O)c4c(O)cccc4[C@@](C)(O)[C@H]3[C@H](O)[C@@H]12 | -18.3% [at 25.6 µM] | –
15 | COCCCN1CCN(c2nnc3n2-c2sc(Br)cc2C(c2ccccc2Cl)=NC3)CC1 | – | inactive
16 | N[C@H](Cn1ccc(=O)[nH]c1=O)C(=O)O | – | inactive
17 | O=c1[nH]oc2c1CCNC2 | – | inactive
18 | O=C1c2ccccc2-c2cc([N+](=O)[O-])c([N+](=O)[O-])cc21 | – | 251 nM (active)
19 | COCCNC(=S)N1C2CCC1CC(NC(=O)NC13CC4CC(CC(C4)C1)C3)C2 (centres undefined) | – | inactive
20 | COc1ccc2c3c1O[C@@H]1C(=O)CC[C@@]4(O)[C@@H](C2)N(CC2CC2)CC[C@]314 | – | inactive
21 | CCCCc1ccc2nc(NC(=O)OC)[nH]c2c1 | – | 501 nM (active)
22 | O=c1c(O)c(-c2cc(O)c(O)c(O)c2)oc2cc(O)cc(O)c12 | – | 2000 nM (active)

Row | Compound | activity, negative = inhibition | AC50
23 | Nc1nc(OCc2ccccc2)c2[nH]cnc2n1 | – | 1000 nM (active)
24 | N=C(N)c1ccc(-c2ccc(-c3ccc(C(=N)N)cc3)o2)cc1 | -1.35% [at 11.4 µM] | –
25 | C[C@H](N)c1cccc(Cl)c1Cl | – | 1260 nM (active)
26 | C(#CCN1CCCC1)CN1CCCC1 | 1.87% [at 25.6 µM] | –
27 | C[N+]1(C)[C@@H]2CC(OC(=O)[C@@H](CO)c3ccccc3)C[C@@H]1[C@H]1O[C@H]12 (some centres undefined) | -22.8% [at 11.4 µM] | –
28 | CC(=O)c1ccc2c(c1)N(CCCN(C)C)c1ccccc1S2 | – | 1580 nM (active)
29 | O=C1Nc2ccc(I)cc2/C1=C/c1cc(Br)c(O)c(Br)c1 | – | 794 nM (active)
30 | Cc1o[nH]c(=O)c1C[C@H](N)C(=O)O | – | inactive
31 | N[C@@H]1C=CC=C(C(=O)O)C1 | – | inactive
32 | CCCCN1C(=O)/C(=C/c2ccc(N(C)C)cc2)C(=O)N(Cc2ccco2)C1=O | – | 15800 nM (active)
33 | C[N+]1([O-])[C@@H]2CC(OC(=O)[C@@H](CO)c3ccccc3)C[C@@H]1[C@H]1O[C@H]12 (some centres undefined) | – | inactive
34 | CN1C(=O)C(=Cc2ccccc2Oc2ccc(Cl)c(F)c2)C(=O)N(C)C1=O | – | 22400 nM (active)
35 | c1ccc(CN2CCC3(CCNCC3)CC2)cc1 | – | inactive
36 | C[C@@H]1O[C@H](O[C@@H]2CC[C@@]3(C=O)[C@H]4CC[C@@]5(C)[C@@H](C6=CC(=O)OC6)CC[C@@]5(O)[C@@H]4CC[C@]3(O)C2)C[C@H](O)[C@@H]1O | – | inactive
37 | O=C(NC1CCCCC1)NC1CC2CCC(C1)N2Cc1nnnn1Cc1ccc2c(c1)OCO2 (centres undefined) | – | inactive
38 | Clc1cncc(N2CCNCC2)n1 | – | 2000 nM (active)
39 | C[C@@H]1[C@@H]2Cc3ccc(O)cc3[C@@]1(C)CCN2CC1CC1 | – | inactive
40 | CCCN(CCC)[C@@H]1CCc2ccc(O)cc2C1 | – | inactive
41 | CO[C@H]1[C@H](O)[C@H](O[C@@H]2[C@H](Oc3cccc4c(O)c5c(=O)oc6ccc(C)c7c(=O)oc(c34)c5c67)O[C@@H](C)[C@H](O)[C@H]2O)O[C@@H](C)[C@@H]1O | -16.6% [at 11.4 µM] | –
42 | O=C(Nc1cccc2ccccc12)c1nn(C23CC4CC(CC(C4)C2)C3)cc1Br | – | inactive
43 | c1ccc2c(c1)Sc1ccccc1N2C[C@H]1CN2CCC1CC2 | -5.29% [at 11.4 µM] | –
44 | NCC1(CC(=O)O)CCCCC1 | – | inactive

From PubChem BioAssay AID1851 (National Center for Advancing Translational Sciences (NCATS), 2009)
